Source: PubChem BioAssay
Pol eta inh = qHTS for Inhibitors of Polymerase Eta | Potency, µM (top dose mostly 114 µM), inactives show at the top dose activity change, negative = inhibition, actives largely listed as inhibitors | DNA polymerase eta (Homo sapiens), Q9Y253 | AID 588591, 2011 | hit rate 1.2% among 390,000 | recombinant Pol eta, fluorescent DNA replication assay; also: % is scaled to controls: 0 for no effect and ±100 for the full control effect
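Pol eta at 10 nM preincubated with compounds 15 min at room temperature; reaction started with fluorescent substrate (50 nM final) and read kinetically at 0 and 10 min.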
Pol kappa inh = qHTS for Inhibitors of Polymerase Kappa; DNA polymerase kappa (Homo sapiens), Q9UBT6; purified Pol kappa, fluorescent DNA synthesis assay, 10 min; Potency, µM (series often up to 107 µM), without a hit: at the highest dose activity, negative = inhibition, actives largely listed as inhibitors; hit rate 0.53% among 400,000; also: % is scaled to controls: 0 for no effect and ±100 for the full control effect
Target sequence (Q9UBT6 whole entry, looked up): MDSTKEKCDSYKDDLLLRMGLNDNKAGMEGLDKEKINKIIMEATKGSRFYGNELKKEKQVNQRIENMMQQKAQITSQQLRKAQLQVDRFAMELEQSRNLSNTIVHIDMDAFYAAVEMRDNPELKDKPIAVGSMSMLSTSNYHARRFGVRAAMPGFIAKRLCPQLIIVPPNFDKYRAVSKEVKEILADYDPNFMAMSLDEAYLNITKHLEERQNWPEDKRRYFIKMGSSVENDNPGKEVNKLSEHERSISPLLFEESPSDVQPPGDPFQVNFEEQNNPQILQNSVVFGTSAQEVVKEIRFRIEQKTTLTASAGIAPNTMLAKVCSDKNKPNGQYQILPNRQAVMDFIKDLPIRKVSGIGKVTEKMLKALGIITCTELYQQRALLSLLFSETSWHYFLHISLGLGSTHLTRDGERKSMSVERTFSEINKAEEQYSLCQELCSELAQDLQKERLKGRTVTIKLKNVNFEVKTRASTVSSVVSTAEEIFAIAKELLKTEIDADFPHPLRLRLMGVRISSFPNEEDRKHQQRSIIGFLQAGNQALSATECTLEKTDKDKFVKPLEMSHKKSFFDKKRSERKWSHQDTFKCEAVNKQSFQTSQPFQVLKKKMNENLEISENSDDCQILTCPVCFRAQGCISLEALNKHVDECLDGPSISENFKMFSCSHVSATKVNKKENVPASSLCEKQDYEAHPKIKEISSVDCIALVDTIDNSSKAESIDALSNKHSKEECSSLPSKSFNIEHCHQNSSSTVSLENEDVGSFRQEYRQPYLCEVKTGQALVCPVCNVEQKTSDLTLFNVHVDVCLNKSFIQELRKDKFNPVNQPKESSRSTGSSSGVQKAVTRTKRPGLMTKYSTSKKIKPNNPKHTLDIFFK
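Fluorescent qHTS in 1536-well format: enzyme (10 nM) and compound sat 15 min at room temperature before 50 nM substrate (final) was added. Signal taken at 0 and 10 min; no-enzyme buffer wells were negative controls.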
WRN inhibitor = qHTS for Inhibitors of WRN Helicase; Bifunctional 3'-5' exonuclease/ATP-dependent helicase WRN (Homo sapiens), Q14191; WRN helicase unwinding, fluorescent forked duplex, kinetic; Potency, µM (titrated, usually from 114 µM), without a hit: at the top dose activity change, negative = inhibition, actives largely listed as inhibitors; hit rate 0.46% among 360,000; also: % is scaled to controls: 0 for no effect and ±100 for the full control effect; nearly all actives have a fitted effect of over 55% in size
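Primary qHTS, 1536-well format. 20 nM WRN + compound, 15 min RT; start with 100 nM forked fluorophore/quencher duplex, 2 mM ATP (final); kinetic read ex 525/em 598 nm.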
FEN1 inh = qHTS Assay for the Inhibitors of Human Flap endonuclease 1 (FEN1); Recombinant FEN1 flap cleavage, fluorescence, 15 min; Potency, µM (titrated, usually from 114 µM), without a hit: at the highest dose activity change, negative = inhibition, actives largely listed as inhibitors; hit rate 0.35% among 390,000; AID 588795, 2011; also: % is scaled to controls: 0 for no effect and ±100 for the full control effect; nearly all actives have a fitted effect of over 65% in size
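Recombinant FEN1 (10 nM) was preincubated with pin-transferred compounds for 15 min at room temperature, then flap DNA substrate (50 nM final) was added. Plates were read at 0 and 15 min, and normalized concentration–response data were fitted to a four-parameter Hill equation.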
POLB inh = qHTS Assay for Inhibitors of DNA Polymerase Beta | P06746 | Pol beta primer extension/strand displacement, fluorescence kinetic | Potency, µM (highest dose often 114 µM), inactives show at the highest dose activity change, negative = inhibition, actives largely listed as inhibitors | hit rate 1.3% among 340,000; also: % is scaled to controls: 0 for no effect and ±100 for the full control effect
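Enzyme-only controls used 10 nM Pol beta; buffer lacking enzyme served as negative control. Compound preincubated 15 min, then 50 nM substrate added; 0 and 10 min reads at room temperature.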
Pol iota inh = qHTS for Inhibitors of Polymerase Iota; DNA polymerase iota (Homo sapiens), Q9UNA4; Pol iota fluorescent replication assay, 10 min; Potency, µM (highest dose often 115 µM), for the others: at the top dose activity, negative = inhibition, actives largely listed as inhibitors; hit rate 1% among 390,000; AID 588590, 2011
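Fluorescent replication assay read twice, at 0 min and 10 min after adding 50 nM (final) substrate. Enzyme (10 nM) and compounds were first incubated 15 min at room temperature; enzyme-free buffer wells were negative controls.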
* hit, by the source's call; [ ] = dose if it differs, or a comment. Compounds with a hit are over-represented: about 2.4% of the library has one in this group of screens. Calls follow the shape of the dose curve; as a rule, active = well fitted curve in the direction sought with a large enough effect; inconclusive = small, poorly fitted or top-dose-only effect, or another doubt; inactive = no such curve, though single readings can be large; an effect the other way counts as inactive or inconclusive. Potency is read from the fitted curve at half-maximal effect.

Results for CN(C)S(=O)(=O)c1cccc(NC(=O)COC(=O)/C=C/c2ccc(Br)o2)c1 ?
Pol eta inh: inconclusive; Pol kappa inh: inconclusive; WRN inhibitor: -4.5%[11.6 µM]; FEN1 inh: -6.8%; POLB inh: inconclusive; Pol iota inh: 44.7µM*

What do the screens show for `Cc1ccc(-c2c(C3C4C=CCC(C)C4C(=O)N3Cc3ccccc3)ccc3ccccc23)cc1` (configuration not stated)?
Pol kappa inh: -2.1%; FEN1 inh: 2.4%; Pol iota inh: 21.2%

How did Nc1c(Br)cc(/C=C/c2ccnc3ccccc23)cc1Br do in these assays?
Pol kappa inh: inconclusive; FEN1 inh: -22.2%; Pol iota inh: inconclusive

Results for CCC(=O)Nc1ccc(NC(=S)NC(=O)/C=C/c2ccccc2)cc1 ?
Pol eta inh: inconclusive; Pol kappa inh: -27.0%; WRN inhibitor: inconclusive; FEN1 inh: -20.2%; POLB inh: 10µM*; Pol iota inh: inconclusive

What do the screens show for `CCOc1cc(/C=C2/C(=O)N(c3ccccc3)N=C2C)ccc1OC(=O)c1ccco1`?
Pol eta inh: -18.6%; Pol kappa inh: -28.4%; WRN inhibitor: inconclusive; FEN1 inh: -21.5%; POLB inh: 3.5%; Pol iota inh: 1µM*

Results for CCOc1ccc(NC(=O)COC(=O)c2ccccc2OCC(=O)N(C)C)cc1 ?
Pol kappa inh: 1.7%; FEN1 inh: 11.6%; Pol iota inh: 23.8%

What do the screens show for `CCN(CC)c1ccc(/C=C/C(=O)c2ccc(Br)cc2)cc1`?
Pol eta inh: inconclusive; Pol kappa inh: -13.8%; WRN inhibitor: 22.4µM*; FEN1 inh: inconclusive; POLB inh: inconclusive; Pol iota inh: inconclusive

What do the screens show for `COc1cc2cc(CN(Cc3nnnn3Cc3ccco3)C3CCCCC3)c(=O)[nH]c2cc1OC`?
Pol eta inh: inconclusive; Pol kappa inh: inconclusive; WRN inhibitor: inconclusive; FEN1 inh: -1.3%; POLB inh: 44.7µM*; Pol iota inh: inconclusive

What do the screens show for `O=C(c1cccs1)c1no[n+]([O-])c1C(=O)c1cccs1`?
Pol eta inh: -12.6%; Pol kappa inh: -5.5%; WRN inhibitor: 28.2µM*; FEN1 inh: 4.6%; POLB inh: 3.5%; Pol iota inh: 25.1µM*

Results for Cc1ccc(O)c(NC(=O)CCSc2nc(-c3ccco3)cc(C(F)(F)F)n2)c1 ?
Pol eta inh: -13.1%; Pol kappa inh: -17.3%; FEN1 inh: -18.8%; POLB inh: 18.7%; Pol iota inh: -1.3%

What do the screens show for `Cc1c(N)cc(N)cc1C(=O)O`?
Pol eta inh: 7.7%; Pol kappa inh: 89.1µM*; WRN inhibitor: -4.1%; FEN1 inh: -22.2%; POLB inh: 29.9%; Pol iota inh: 44.7µM*

Results for CCC(CC)C(=O)Nc1cccc(C(=O)NCc2ccco2)c1 ?
Pol eta inh: inconclusive; Pol kappa inh: inconclusive; WRN inhibitor: -19.5%[57.1 µM]; FEN1 inh: -0.3%; POLB inh: 3.16µM*; Pol iota inh: 39.8µM*

How did COc1ccccc1/C=C(/CC(=O)NCc1ccccc1)c1nc2ccccc2s1 do in these assays?
Pol eta inh: inconclusive; Pol kappa inh: -30.6%; WRN inhibitor: -25.0%; FEN1 inh: -3.1%; POLB inh: 20µM*; Pol iota inh: -5.2%

What do the screens show for `CN=C1N[C@H](c2ccccc2)N(c2ccccc2)S1`?
Pol kappa inh: -14.7%[19.4 µM]; FEN1 inh: inconclusive; Pol iota inh: 9.8%

How did Oc1ccc(Cl)cc1C1C=C(c2ccc3c(c2)OCO3)NC(c2ccc(C(F)(F)F)cc2)N1 (configuration not stated) do in these assays?
Pol kappa inh: -0.6%; FEN1 inh: 2.9%; Pol iota inh: inconclusive

Results for O=[N+]([O-])c1ccc(/C=N/Nc2nc3ccccc3o2)cc1 ?
Pol eta inh: -0.5%; Pol kappa inh: -2.7%; WRN inhibitor: -2.4%; FEN1 inh: 3.5%; POLB inh: 44.7µM*; Pol iota inh: -1.2%

What do the screens show for `COC(=O)c1cc(Cl)ccc1NC(=O)Cn1c(C)cc(C)c(C#N)c1=O`?
Pol eta inh: -11.9%; Pol kappa inh: 6.3%; FEN1 inh: 9.2%; POLB inh: 0.4%; Pol iota inh: -4.8%

What do the screens show for `Cc1ccc(NC(=O)CCl)c(C)c1`?
Pol eta inh: -3.3%; Pol kappa inh: -17.6%; WRN inhibitor: 8.5%; FEN1 inh: 4.2%; POLB inh: 20.4%; Pol iota inh: 98.9%

Results for CCOC(=O)C1=CN(C(=O)OC(C)(C)C)C(CN2C(=O)COCC2=O)C1 (configuration not stated) ?
Pol kappa inh: inconclusive; FEN1 inh: -98.0%; Pol iota inh: -100.5%

How did C#C[C@]1(O)CC[C@H]2[C@H]3[C@H](CC[C@@]21C)C1=C(CC(=O)CC1)C[C@@H]3C do in these assays?
Pol kappa inh: -8.4%[19.4 µM]

Results for C#Cc1ccc([C@@H]2C=C(C(=O)NCc3ccccc3)O[C@H](OCCCCO)C2)cc1 ?
Pol eta inh: 44.7µM*; Pol kappa inh: inconclusive; WRN inhibitor: -26.4%; FEN1 inh: -3.6%; Pol iota inh: 50.1µM*

Results for Cn1ccc(C(=O)Nc2sc3c(c2C#N)CCC3)n1 ?
Pol eta inh: 79.4µM*; Pol kappa inh: -29.7%; WRN inhibitor: -8.5%[11.6 µM]; FEN1 inh: 1.2%; POLB inh: -26.4%; Pol iota inh: inconclusive

Results for Cc1csc(C)[n+]1CCC1CCCCC1 ?
Pol kappa inh: -8.0%; FEN1 inh: -12.7%; Pol iota inh: 15.6%

What do the screens show for `Fc1ccc(CNc2ncnc3c2c(-c2ccccc2)cn3-c2ccccc2)cc1`?
Pol eta inh: -20.4%; Pol kappa inh: 3.8%[60.1 µM]; FEN1 inh: 8.5%; POLB inh: 2.9%; Pol iota inh: 11.2%

How did CCS(=O)(=O)c1ccc(C=NNc2nc3ccccc3o2)cc1 do in these assays?
Pol eta inh: -8.3%; Pol kappa inh: -9.3%; WRN inhibitor: -11.6%; FEN1 inh: 2.0%; Pol iota inh: 8.1%
